Read-out in test [1]: TIMP metallopeptidase inhibitor 2 (TIMP2), TIMP2 (gene 7077)
The test is described as follows: BSK_KF3CT_TIMP2: BioMAP Diversity Plus: KF3CT Assay for TIMP metallopeptidase inhibitor 2 (TIMP2) Biomarker Activity (AID 2283071). As to conditions: primary human keratinocytes with fibroblasts; actives raise or lower the signal. The method in brief:
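Chemicals were dosed onto human skin primary co-cultures of keratinocytes and foreskin fibroblasts, and TIMP-2 was measured by ELISA after 24 hours. Activity in either direction was fitted relative to DMSO.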

Read-out in test [2]: C-C motif chemokine 2 (Homo sapiens) (UniProt P13500)
Put plainly: BSK_KF3CT_MCP1: BioMAP Diversity Plus: KF3CT Assay for Monocyte Chemoattractant Protein 1 (MCP1/CCL2) Biomarker Activity (AID 2283073). The following applies: primary human keratinocytes with fibroblasts; actives raise or lower the signal. In a few lines:
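ELISA read-out of MCP-1, 24 h post-dose, in primary human skin keratinocytes co-cultured with fibroblasts. Parallel SRB staining monitors cytotoxicity; changes fitted both directions relative to DMSO.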

Read-out in test [3]: Matrix Metallopeptidase 9 (MMP9), MMP9 (gene 4318)
Put plainly: BSK_KF3CT_MMP9: BioMAP Diversity Plus: KF3CT Assay for Matrix Metallopeptidase 9 (MMP9) Biomarker Activity (AID 2283074).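 For AC50: MMP9 protein level quantified by ELISA in the co-culture.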 The following applies: primary human keratinocytes with fibroblasts; actives raise or lower the signal. The method in brief: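 ELISA read-out of MMP-9 at 24 h post-dosing in a co-culture of human skin keratinocytes and foreskin fibroblasts. Gain or loss of signal was fitted in both directions against DMSO.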

Read-out in test [4]: urokinase plasminogen activator (uPA), PLAU (gene 5328)
Put plainly: BSK_KF3CT_uPA: BioMAP Diversity Plus: KF3CT Assay for urokinase plasminogen activator (uPA) Biomarker Activity (AID 2283075). The following applies: primary human keratinocytes with fibroblasts; actives raise or lower the signal. The method in brief: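 Skin co-culture (keratinocytes + foreskin fibroblasts), human primary; 24 h post-dose; uPA by ELISA; gain/loss fit vs DMSO baseline.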

Read-out in test [5]: CD40, CD40 (gene 958)
The test is described as follows: BSK_LPS_CD40: BioMAP Diversity Plus: LPS Assay for CD40 Biomarker Activity (AID 2283076). The following applies: primary human HUVEC with PBMC; actives raise or lower the signal. In a few lines:
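In the LPS system of human endothelial cells with peripheral blood mononuclear cells, CD40 levels were read by ELISA 24 h post-treatment. Signal changes in either direction were fitted against the DMSO baseline, with parallel SRB protein staining.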

Read-out in test [6]: E-selectin (Homo sapiens) (UniProt P16581)
Put plainly: BSK_LPS_Eselectin: BioMAP Diversity Plus: LPS Assay for Eselectin Biomarker Activity (AID 2283077). The following applies: primary human HUVEC with PBMC; actives raise or lower the signal. The method in brief:
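E-selectin ELISA on LPS-stimulated endothelial cell/PBMC co-cultures, read 24 h post-treatment; gains and losses fitted against DMSO. Parallel SRB staining (0.1% SRB after 10% TCA fixation, 560 nm) flags overt cytotoxicity.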

Read-out in test [7]: Interleukin-8 (IL8), CXCL8 (gene 3576)
The test is described as follows: BSK_LPS_IL8: BioMAP Diversity Plus: LPS Assay for Interleukin-8 (IL8) Biomarker Activity (AID 2283078). The following applies: primary human HUVEC with PBMC; actives raise or lower the signal. In a few lines:
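ELISA read-out of IL-8 after 24 h chemical treatment of LPS-activated endothelial/PBMC human primary co-cultures. Changes either up or down relative to DMSO; overt cytotoxicity checked by sulforhodamine B staining in parallel wells.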

Test [8] can be described thus: BSK_LPS_SRB: Viability Assessment in the BioMAP Diversity Plus: LPS Assay (AID 2283079).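 Note: total protein by sulforhodamine B absorbance as a cytotoxicity measure; measured one day after compound addition.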 The following applies: primary human HUVEC with PBMC. The method in brief:
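SRB viability endpoint: cells fixed with 10% TCA, stained with 0.1% SRB, read at 560 nm, 24 h post-dose. HUVEC/PBMC co-culture; signal change in either direction scored relative to DMSO.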

Read-out in test [9]: Interleukin-1 alpha (IL1a), IL1A (gene 3552)
Put plainly: BSK_LPS_IL1a: BioMAP Diversity Plus: LPS Assay for Interleukin-1 alpha (IL1a) Biomarker Activity (AID 2283080). The following applies: primary human HUVEC with PBMC; actives raise or lower the signal. The method in brief: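 Readout is IL-1a level by ELISA, 24 h post-dose, fitted as gain or loss relative to DMSO. System: LPS-activated human primary co-culture of vascular endothelium and peripheral blood mononuclear cells, with parallel SRB total-protein cytotoxicity.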

Read-out in test [10]: Monocyte Chemoattractant Protein-1 (MCP1), CCL2 (gene 6347)
The test is described as follows: BSK_LPS_MCP1: BioMAP Diversity Plus: LPS Assay for Monocyte Chemoattractant Protein-1 (MCP1) Biomarker Activity (AID 2283081). As to conditions: primary human HUVEC with PBMC; actives raise or lower the signal. The method in brief: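 Secreted MCP-1 read by ELISA at 24 h post-dosing in an LPS-activated co-culture of endothelial cells with peripheral blood mononuclear cells. Fits run in both directions, DMSO as baseline; parallel SRB staining tracks overt cytotoxicity.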

Test [11] can be described thus: BSK_LPS_PGE2: BioMAP Diversity Plus: LPS Assay for Prostaglandin E2 (PGE2) Biomarker Activity (AID 2283082). The following applies: primary human HUVEC with PBMC; actives raise or lower the signal. In a few lines: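 Compounds were added to the LPS co-culture of endothelium and PBMC, and PGE2 was measured by ELISA after 24 h. Responses in either direction were fitted with DMSO as baseline.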

Read-out in test [12]: Macrophage colony-stimulating factor (MCSF), CSF1 (gene 1435)
Put plainly: BSK_LPS_MCSF: BioMAP Diversity Plus: LPS Assay for Macrophage colony-stimulating factor (MCSF) Biomarker Activity (AID 2283083). As to conditions: primary human HUVEC with PBMC; actives raise or lower the signal. In a few lines: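 Bidirectional fitting against DMSO was applied to M-CSF levels read by ELISA at 24 h post-dose. The system pairs human umbilical vein endothelium with peripheral blood mononuclear cells; parallel SRB staining tracked cytotoxicity.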

Read-out in test [13]: Tissue Factor, F3 (gene 2152)
Put plainly: BSK_LPS_TissueFactor: BioMAP Diversity Plus: LPS Assay for Tissue Factor Biomarker Activity (AID 2283084). The following applies: primary human HUVEC with PBMC; actives raise or lower the signal. The method in brief:
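Compound was added to an endothelial cell/PBMC co-culture, and after 24 h tissue factor (CD142) was read by ELISA. Gain or loss of signal was fitted against a DMSO baseline, and parallel SRB staining (560 nm) tracked overt cytotoxicity.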

Read-out in test [14]: Tumor necrosis factor (Homo sapiens) (UniProt P01375)
Put plainly: BSK_LPS_TNFa: BioMAP Diversity Plus: LPS Assay for Tumour Necrosis Factor alpha (TNFa) Biomarker Activity (AID 2283085). The following applies: primary human HUVEC with PBMC; actives raise or lower the signal. The method in brief: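 Cells (umbilical vein endothelium plus peripheral blood mononuclear cells) were dosed with chemical, incubated 24 h, then TNFa was quantified by ELISA; values derive from bidirectional fitting with DMSO as baseline.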

Read-out in test [15]: Vascular cell adhesion molecule 1 (VCAM1), VCAM1 (gene 7412)
Put plainly: BSK_LPS_VCAM1: BioMAP Diversity Plus: LPS Assay for Vascular cell adhesion molecule 1 (VCAM1) Biomarker Activity (AID 2283086). The following applies: primary human HUVEC with PBMC; actives raise or lower the signal. The method in brief:
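Cells are dosed in an LPS-stimulated endothelial/mononuclear co-culture and, after 24 h, VCAM-1 is quantified by ELISA. Activity in either direction is fitted relative to the DMSO negative control.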

Read-out in test [16]: CD38, CD38 (gene 952)
The test is described as follows: BSK_SAg_CD38: BioMAP Diversity Plus: SAg Assay for CD38 Biomarker Activity (AID 2283087). The following applies: primary human HUVEC with PBMC; actives raise or lower the signal. In a few lines: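 CD38 quantified by ELISA (fluorescence) in a superantigen-activated endothelial cell–PBMC co-culture at 24 h post-dose. Activity fitted in both directions relative to DMSO; parallel SRB and Alamar Blue cytotoxicity read-outs.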

Read-out in test [17]: CD40, CD40 (gene 958)
The test is described as follows: BSK_SAg_CD40: BioMAP Diversity Plus: SAg Assay for CD40 Biomarker Activity (AID 2283088). The following applies: primary human HUVEC with PBMC; actives raise or lower the signal. In a few lines:
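CD40 is measured by fluorescence ELISA in an endothelial/PBMC primary human co-culture at 24 h post-dose. Fitting is bidirectional, DMSO baseline. Parallel SRB staining (560 nm) flags cytotoxicity.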

Read-out in test [18]: CD69, CD69 (gene 969)
Put plainly: BSK_SAg_CD69: BioMAP Diversity Plus: SAg Assay for CD69 Biomarker Activity (AID 2283089).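 For AC50: cell surface CD69 protein quantified by ELISA with fluorescence detection.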 The following applies: primary human HUVEC with PBMC; actives raise or lower the signal. The method in brief:
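Values derive from bidirectional fitting relative to DMSO vehicle. Cells: umbilical vein endothelium plus peripheral blood mononuclear cells, treated 24 h before fluorescent ELISA for CD69.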

For 6 compounds, outcome and AC50 results are on record in PubChem BioAssay (EPA / NIEHS).

Values joined by “and” are separate entries in the source; they are usually repeats but may differ in a detail not shown here. Equal values may be shown once. Where a structure was tested more than once in an assay, its records may differ in their call. Active and inactive are the calls of the source. Rule for the calls: active = hit-call score of the fitted dose curve at least 0.9, where 1 is the maximum; inactive = score below 0.9.

Sequence of E-selectin (Homo sapiens) (P16581 whole entry, looked up): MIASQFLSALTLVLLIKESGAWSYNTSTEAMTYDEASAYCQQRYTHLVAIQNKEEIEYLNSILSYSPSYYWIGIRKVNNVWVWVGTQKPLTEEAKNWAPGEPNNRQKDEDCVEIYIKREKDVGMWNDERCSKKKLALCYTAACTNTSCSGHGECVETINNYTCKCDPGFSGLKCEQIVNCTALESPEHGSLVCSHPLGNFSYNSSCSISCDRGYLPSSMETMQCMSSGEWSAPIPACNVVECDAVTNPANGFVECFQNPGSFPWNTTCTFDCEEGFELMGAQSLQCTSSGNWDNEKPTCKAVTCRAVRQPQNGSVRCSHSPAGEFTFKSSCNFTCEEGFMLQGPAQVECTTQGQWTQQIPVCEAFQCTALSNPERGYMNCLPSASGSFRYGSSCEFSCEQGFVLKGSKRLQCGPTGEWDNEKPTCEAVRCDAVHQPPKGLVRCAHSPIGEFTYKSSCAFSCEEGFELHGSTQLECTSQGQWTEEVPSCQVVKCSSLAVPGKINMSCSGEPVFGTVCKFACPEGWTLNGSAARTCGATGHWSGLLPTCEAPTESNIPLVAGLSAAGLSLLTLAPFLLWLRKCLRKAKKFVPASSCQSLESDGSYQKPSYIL
Sequence of Tumor necrosis factor (Homo sapiens) (P01375 whole entry, looked up): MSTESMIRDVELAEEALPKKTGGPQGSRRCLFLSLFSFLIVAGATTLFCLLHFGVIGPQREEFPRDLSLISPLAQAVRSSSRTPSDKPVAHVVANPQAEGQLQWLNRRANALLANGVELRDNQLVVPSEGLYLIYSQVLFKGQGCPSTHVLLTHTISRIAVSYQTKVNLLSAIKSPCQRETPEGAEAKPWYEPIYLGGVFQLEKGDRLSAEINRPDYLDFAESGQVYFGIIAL

As to `C=CC(=O)OCC(F)(F)C(F)(F)C(F)(F)C(F)(F)C(F)(F)C(F)(F)C(F)(F)F`, the result in [1], in test [2], in test [3], in [4], in test [5] and in [6] was inactive. The result in [7], in test [8], in test [9], in test [10], in test [11] and in test [12] was inactive. Besides, the result in test [13], in test [14], in test [15], in test [16], in test [17] and in test [18] was inactive.

By AC50 is commonly meant the midpoint of the concentration-response curve, whichever way the signal moves. Regarding `O=C(O)C=C(C(F)(F)F)C(F)(F)F`, the result in test [1], in test [2], in test [3], in [4], in [5] and in test [6] was inactive. For the same compound, the outcome in test [7], in test [8], in test [9], in test [10], in [11] and in [12] was inactive. Further, the result in test [13], in test [14], in test [16] and in [17] was inactive. The AC50 is 8.2 µM (active) in test [3]; 19.6 µM (active) in [5]; 8.27 µM (active) in test [12]; 10.5 µM (active) and 10.2 µM (active) in test [15]; 40.3 µM (active) in test [17]; 22.8 µM (active) and 30 µM (active) in test [18].

Turning to `FC(F)(I)C(F)(F)C(F)(F)C(F)(F)I`, the AC50 in [1] was 54.2 µM (active) and 46.7 µM (active) and 53.1 µM (active); in test [2], 50.9 µM (active) and 46.8 µM (active) and 48.7 µM (active); in [3] it was 52 µM (active) and 51.2 µM (active) and 45.8 µM (active); in test [4], 49.5 µM (active) and 45.8 µM (active) and 54 µM (active); in [18], 46.7 µM (active). The result in test [5], in [6], in test [7], in test [8], in [9] and in [10] was inactive. For the same compound, the outcome in test [11], in [13], in [14], in [15], in [16] and in test [17] was inactive. The result in test [18] was inactive.

As to `O=C(O)C(F)(F)C(F)(F)C(F)(F)C(F)(F)F`, the result in [1], in [2], in test [3], in test [4], in test [5] and in [6] was inactive. The result in test [7], in test [8], in test [9], in [10], in test [11] and in test [12] was inactive. In addition, the result in test [13], in test [14], in test [15], in [16], in test [17] and in test [18] was inactive. The AC50 in test [12] was 8.3 µM (active).

For the compound `FC(F)(F)C(F)(F)CNCC(F)(F)C(F)(F)F`, the outcome in test [1], in test [2], in test [3], in test [4], in test [5] and in test [6] was inactive. The outcome in test [7], in test [8], in [9], in test [10], in test [11] and in test [13] was inactive. For the same compound, the result in [14], in test [15], in test [16], in test [17] and in test [18] was inactive.

Turning to `O=C(CC(=O)C(F)(F)C(F)(F)F)C(F)(F)F`, the outcome in test [1], in test [2], in [3], in test [4], in [5] and in test [6] was inactive. In addition, the outcome in [7], in test [8], in test [9], in test [10], in test [11] and in [12] was inactive. Besides, the result in [13], in test [14], in [15], in [16], in [17] and in test [18] was inactive.
